Source: PubChem BioAssay (NCI)
Compounds without any hit were thinned out: in the full panel of roughly 83,000, 20% have a hit.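 Step 1: grow cells in 96-well plates. Step 2: add test compound at a single concentration. Step 3: incubate 48 h. Step 4: record percent growth.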 Activity calls are given as the source filed them. Rule for the calls: active = growth percent below 10; inactive = the rest.

Experiments:
Test in all cases: NCI-60 one-dose screen, 48 h (100 = growth as untreated, 0 = no growth, -100 = all killed)
Details in all cases: 10 µM
[1] = system: NCI-H23 lung
[2] = system: NCI-H226 lung
[3] = system: NCI-H322M lung
[4] = system: HOP-62 NSCLC
[5] = system: NCI-H460 lung
[6] = system: HOP-92 NSCLC
[7] = system: NCI-H522 lung
[8] = system: A549/ATCC NSCLC
[9] = system: 786-0 renal
[10] = system: COLO 205 colon
[11] = system: DU-145 prostate
[12] = system: K-562 leukemia
[13] = system: MALME-3M melanoma
[14] = system: MDA-MB-231 breast
[15] = system: RXF 393 renal
[16] = system: SF-268 CNS
[17] = system: SF-295 CNS
[18] = system: SF-539 CNS
[19] = system: UACC-257 melanoma
[20] = system: M14 melanoma

Measured: growth

CC1CCC2(OC1)OC1C(O)C3C4CCC5CC(OC6OC(CO)C(OC7OC(CO)C(O)C(OC8OCC(O)C(O)C8O)C7OC7OC(CO)C(O)C(OC8OC(CO)C(O)C(O)C8O)C7O)C(O)C6O)C(O)CC5(C)C4CCC3(C)C1C2C (stereo not given)
active: [1] -51.5% | [2] -50.1% | [4] -95.3% | [5] 5.81% | [6] -3.92% | [7] -71.4% | [8] -40.2% | [9] -92% | [11] -100% | [12] -100% | [14] -70.2% | [15] -71.6% | [16] -39.7% | [17] -77.9% | [18] -53.3% | [19] -85.7%
inactive: [3] 13.2% | [10] 22.7% | [13] 14.8% | [20] 62.9%

O=[P+](O)c1ccccc1
inactive: [1] 107% | [2] 107% | [3] 149% | [4] 93.9% | [5] 106% | [6] 101% | [8] 107% | [10] 112% | [11] 121% | [12] 103% | [13] 119% | [14] 112% | [15] 115% | [16] 103% | [17] 109% | [18] 104% | [19] 101% | [20] 100%

CCOP(=O)(OCC)C(O)c1ccccc1Cl (stereo not given)
inactive: [1] 99.4% | [2] 98.1% | [3] 93.8% | [4] 109% | [5] 102% | [7] 95.7% | [8] 105% | [9] 102% | [10] 107% | [11] 97.7% | [12] 97.7% | [13] 86.8% | [14] 118% | [16] 100% | [17] 112% | [18] 91.1% | [19] 106% | [20] 103%

CC(C)(C)OOC(=O)/C=C\C(=O)OOC(C)(C)C
inactive: [1] 103% | [2] 102% | [4] 97.7% | [5] 109% | [6] 88.3% | [7] 107% | [8] 110% | [9] 108% | [10] 110% | [11] 112% | [12] 104% | [13] 141% | [14] 97.5% | [15] 105% | [16] 93.8% | [17] 138% | [18] 93.8% | [19] 99.4%

Cc1ccc(NC(=O)CBr)cc1
inactive: [1] 91.7% | [2] 103% | [3] 99.4% | [5] 105% | [6] 96% | [9] 107% | [10] 108% | [11] 105% | [12] 70.8% | [13] 87.5% | [14] 95.1% | [15] 102% | [16] 104% | [17] 103% | [18] 111% | [20] 97.6%
active: [7] -55.6%

COc1ccccc1/C=C/[N+](=O)[O-]
inactive: [1] 74.9% | [2] 96.1% | [3] 102% | [4] 97.1% | [5] 74.4% | [7] 62.6% | [8] 75.5% | [9] 93.1% | [10] 79.3% | [11] 48.2% | [12] 33.8% | [13] 97.5% | [14] 73% | [16] 76.1% | [17] 93.9% | [18] 64% | [19] 71.8% | [20] 59.8%
active: [15] 1.37%

COC(=O)C1C(O)C(C)C(O)C(C)/C=C\C=C(C)C(=O)Nc2c(C)c(OC(C)=O)c3c(c2O)C(=O)C(C)=C2OCOC(=C23)C(C)=CC(C)(O)C(O)C(C)C1O (stereo not given)
inactive: [1] 97.6% | [2] 99.2% | [3] 106% | [4] 96.8% | [5] 111% | [7] 59.1% | [8] 98.5% | [9] 107% | [10] 94.7% | [11] 92.2% | [12] 106% | [13] 97.9% | [14] 88.6% | [15] 98.6% | [16] 92.2% | [17] 103% | [18] 100% | [19] 93.1% | [20] 118%

CC/C(=C/c1ccc(OC)cc1)[N+](=O)[O-]
inactive: [1] 51.8% | [3] 86% | [4] 78.1% | [5] 52.7% | [8] 62.3% | [11] 31.5% | [16] 38% | [17] 98.1% | [20] 19.9%
active: [2] -12.5% | [7] -47.7% | [9] -83.5% | [10] -60.3% | [12] 5.85% | [13] -36.1% | [14] -18.5% | [15] -79.7% | [18] -19.6% | [19] 4.44%

CC(C)C1(NC(=O)C2CC3c4cccc5[nH]cc(c45)CC3N(C)C2)OC2(O)C3CCCN3C(=O)C(Cc3ccccc3)N2C1=O (stereo not given)
inactive: [1] 99.4% | [2] 103% | [3] 118% | [4] 110% | [5] 109% | [7] 82.1% | [8] 107% | [9] 96.3% | [10] 106% | [11] 104% | [12] 69.8% | [13] 98.8% | [14] 86.9% | [15] 96.6% | [16] 93.1% | [17] 106% | [18] 98.8% | [19] 93.7% | [20] 103%

COc1cc(/C=C/[N+](=O)[O-])cc(OC)c1OC
inactive: [1] 45% | [3] 36.1% | [4] 16.8% | [6] 58.1% | [8] 54.2% | [14] 34% | [16] 28.6% | [17] 69%
active: [5] 6.31% | [7] -54.8% | [9] -48% | [10] -53.4% | [11] 9.73% | [12] 5.19% | [13] -30.2% | [18] -61.3% | [19] -15.8% | [20] -6.32%

COc1ccc(/C=C(\C)[N+](=O)[O-])cc1OC
active: [6] -9.49% | [7] -69.4% | [9] -44.2% | [10] -80.5% | [12] -9.93% | [13] -72.2% | [19] -80.4% | [20] -41.9%
inactive: [1] 64.7% | [2] 68.9% | [3] 64.9% | [4] 63% | [8] 36.3% | [11] 18.6% | [14] 77.9% | [16] 12% | [17] 69% | [18] 62.8%

Oc1c(I)cc(I)cc1I
inactive: [2] 98.6% | [3] 110% | [4] 103% | [5] 105% | [6] 106% | [8] 106% | [10] 116% | [11] 114% | [12] 98.6% | [13] 121% | [14] 93.7% | [15] 108% | [16] 104% | [17] 110% | [18] 102% | [19] 107%

Oc1c(Cl)cc(Cl)c2ccccc12.[Cu+2]
inactive: [1] 91.4% | [3] 92.1% | [4] 108% | [5] 99.4% | [6] 104% | [7] 71.2% | [8] 111% | [9] 116% | [10] 102% | [11] 106% | [12] 69% | [13] 96.3% | [14] 81.4% | [15] 103% | [16] 109% | [18] 108% | [19] 113% | [20] 97.9%

COc1cc2c(c(OC)c1OC)-c1ccc(O)c(=O)cc1[C@@H](NC(C)=O)CC2
inactive: [1] 65.1% | [2] 68.9% | [3] 57.5% | [4] 28.9% | [5] 24.6% | [8] 31.9% | [9] 68.9% | [10] 72.6% | [11] 61.5% | [12] 46.8% | [13] 79.8% | [14] 72.2% | [15] 59.7% | [16] 47.5% | [18] 51.5% | [19] 75.7% | [20] 52.7%

C[CH2][Hg][S]c1ccccc1C(=O)O
active: [2] -53.4% | [7] -77.2% | [9] 1.68% | [10] -100% | [11] -28.6% | [12] -4.39% | [13] -96.4% | [14] -5.17% | [15] -96.8% | [16] -18.6% | [19] -98.5% | [20] -67.1%
inactive: [1] 11.3% | [3] 66.2% | [4] 47.2% | [5] 36% | [8] 35% | [17] 97.2%

NNc1ccccc1
inactive: [1] 108% | [2] 96.3% | [3] 114% | [4] 85.4% | [5] 60.4% | [8] 84.3% | [9] 79.7% | [10] 85.4% | [11] 98.4% | [12] 19.5% | [13] 118% | [14] 89.8% | [15] 123% | [16] 82.6% | [17] 80.5% | [18] 99.3% | [19] 107% | [20] 46.6%
